Drawing on article PMC7819943, “Rice protein-binding microarrays: a tool to detect cis-acting elements near promoter regions in rice”, this text covers binding signal for 42 sequences.

Over roughly 68,000 sequences, “fluorescence intensity (a.u.)” has its median near 9,100; the highest 2% begin near 16,000. The list comes from a sample in which the highest values are over-represented; it also holds similar and randomly drawn sequences.

In this experiment the target is OsWRKY34 (Oryza sativa, UniProt Q0JBA9 1-250). Nature of the experiment: protein-binding microarray (RPBM); PBS, 2% BSA, 51.3 ng/ul salmon testes DNA, 50 uM zinc acetate, 200 nM TF, 25 C, 1 h; high values mean tight binding. To be noted: protein: recombinant; tags: N-terminal polyhistidine and DsRed monomer fusion (pET32a); label: CyDye5-dUTP incorporated in the synthesized complementary strand; 3' TTTTT single-stranded linker to array surface; dsDNA, one strand shown. The method, boiled down: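 Binding signal is reported as fluorescence intensity per feature (arbitrary units) from an Axon 4000B scanner. Incubation used 200 nM of each Ni–NTA-purified, N-terminally polyhistidine- and DsRed-fused transcription factor from E. coli BL21-CodonPlus on a double-stranded custom Agilent array for 1 h at 25 °C, with 50 µM zinc acetate in the buffer, followed by washing.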
Chain of OsWRKY34 (Q0JBA9 entry or part of it): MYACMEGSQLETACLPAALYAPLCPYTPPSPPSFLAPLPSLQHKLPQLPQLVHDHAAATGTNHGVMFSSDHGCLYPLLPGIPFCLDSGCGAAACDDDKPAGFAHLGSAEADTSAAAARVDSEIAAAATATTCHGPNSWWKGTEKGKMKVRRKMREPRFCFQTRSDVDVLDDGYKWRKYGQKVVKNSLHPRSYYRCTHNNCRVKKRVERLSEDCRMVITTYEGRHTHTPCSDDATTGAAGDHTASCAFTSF
On to “ACTCCATTTACGGGCAACTCTTGCTTGCGCAACGGGCCTTCGGAGTCACCTAGTGCAG”, for which the binding signal is 8790 fluorescence intensity (a.u.). For the sequence “GGCGTTATATCTGGTTTTGTGGCTGAGGGAGGTAATTTAGCGGAGTCACCTAGTGCAG”, the binding signal is 11700 fluorescence intensity (a.u.). Turning to “CAAGCTGTTACTTTCTTGGTGGGCTTCTGTGTGCTTTATTCGGAGTCACCTAGTGCAG”, the binding signal was 9940 fluorescence intensity (a.u.). In the case of “TACTCCGTACAAATTTTCTTCTGGATCCCACCTCTGCTCTCGGAGTCACCTAGTGCAG”, the binding signal was 9050 fluorescence intensity (a.u.).

Turning to “CTTCTCTTTGTTTTCTTGTTTGCTTGCTTGGTGTAAAGAACGGAGTCACCTAGTGCAG”, the binding signal was 16100 fluorescence intensity (a.u.).

On to “AATTTTTTTTTGCTTACAAAGGGTGAAACTTTCTCTCTCTCGGAGTCACCTAGTGCAG”, for which the binding signal is 8500 fluorescence intensity (a.u.).

Consider “CCTCCGTCCCTAAATATTCGACGCCGTTGACTTTTTTAAACGGAGTCACCTAGTGCAG”, for which the binding signal is 21700 fluorescence intensity (a.u.). “ATGATTTTTGGGTCATTTGGTTTGTTTTTGACTTTTGCAACGGAGTCACCTAGTGCAG”: the binding signal was 12100 fluorescence intensity (a.u.). Take “GAGATATCGTTGACTTTTAGCATAACATAGACCATTCAGCCGGAGTCACCTAGTGCAG”: the binding signal is 18300 fluorescence intensity (a.u.).

In the case of “ATCGTACCATTATTCAAAATTTTAAATAGTTACATGTTCACGGAGTCACCTAGTGCAG”, the binding signal is 8120 fluorescence intensity (a.u.). In the case of “TATGCCTATCTGAATTGGTTACTGTTCGTTTTTCCACTTACGGAGTCACCTAGTGCAG” it was 10800 fluorescence intensity (a.u.); in that of “CCTTAATGCTCGAGATATACTAATACTACTCCCTTTGTTTCGGAGTCACCTAGTGCAG”, 10400 fluorescence intensity (a.u.). “CCTACCTCCTACTCCTTATCCTCCACTTCGTCGCATTACACGGAGTCACCTAGTGCAG”: the binding signal was 8750 fluorescence intensity (a.u.).

Turning to “ATCCTGTATCGTCCAGAATGCTTCTTCCATCCTAATCACCCGGAGTCACCTAGTGCAG”, the binding signal was 9220 fluorescence intensity (a.u.). The value for “TGGTGTAGGGTTATGATTGGATGAGTAGTGGAGGTAGGTACGGAGTCACCTAGTGCAG” was 9780 fluorescence intensity (a.u.); that for “GGTTTGCCGTCGTCGGCGTCGGCCGCTGCCTCGCGCGCGCCGGAGTCACCTAGTGCAG” was 9230 fluorescence intensity (a.u.). In the case of “TGTTTGACATCGTTGACTTTTTAACACATGTTTCACTGTTCGGAGTCACCTAGTGCAG” it was 36000 fluorescence intensity (a.u.).

“CCGTATTTTAATGCACGACACCTTTGACTTTTTGATAAACCGGAGTCACCTAGTGCAG”: the binding signal was 9990 fluorescence intensity (a.u.).

“ATCACGGGATTACACAGCAAAGTAGCAAAGCTAAATTTTACGGAGTCACCTAGTGCAG”: the binding signal is 63700 fluorescence intensity (a.u.). For “GTCCTTAACGACGTCGTTGACTTTTCACATAACATTATACCGGAGTCACCTAGTGCAG”, the binding signal is 17300 fluorescence intensity (a.u.). In the case of “TTGACAATGGTTGGGGTGGTGGTGGTGTTCGCGGTGATGACGGAGTCACCTAGTGCAG” it was 31700 fluorescence intensity (a.u.); in that of “TAGAGGTGGGCGGTAGGGGCTATTTCTGCAATTTTTTGGTCGGAGTCACCTAGTGCAG”, 9680 fluorescence intensity (a.u.); in that of “ATTCTGTATTTATTGTTTGCTGCATTCAGTTTGATTGGTTCGGAGTCACCTAGTGCAG”, 13900 fluorescence intensity (a.u.).

In the case of “GGCCTCACTATCGTCGACTCCTCCACTCCGGGGACTGCCGCGGAGTCACCTAGTGCAG”, the binding signal is 10000 fluorescence intensity (a.u.).

Consider “GTGTTTTTTCTTCATTTGTCCCGTAATAAATTTATTTTTTCGGAGTCACCTAGTGCAG”, for which the binding signal is 12500 fluorescence intensity (a.u.).

Turning to “CTTGCCGGCCTCCACCGCTAATGTTTGTGCACACAGAAAACGGAGTCACCTAGTGCAG”, the binding signal is 8330 fluorescence intensity (a.u.). As to “TTTGTGTATTATTTGTATTGTGTTTGTGAATTCAATAAATCGGAGTCACCTAGTGCAG”, the binding signal was 8800 fluorescence intensity (a.u.). Take “CTCGCCGCCGTTCGTCTCCGCCGCCACCGCCGCCGCCATGCGGAGTCACCTAGTGCAG”: the binding signal is 11300 fluorescence intensity (a.u.). “CCACTCTCCGGCGCACCTATTTTCCATTTATATATATATGCGGAGTCACCTAGTGCAG”: the binding signal was 9670 fluorescence intensity (a.u.). As to “CTCGCGCGTGCCCGCCTCTGCTGTTCTTTCTCTCGCCCTCCGGAGTCACCTAGTGCAG”, the binding signal was 11400 fluorescence intensity (a.u.). Take “TTGTACTACTATTTCTTCATGTTACATAATTCTCCTTGTTCGGAGTCACCTAGTGCAG”: the binding signal is 8540 fluorescence intensity (a.u.). In the case of “TTCTTGCTAGTTCTTGTAGTATCTGGTTCTTGCTAGTTCTCGGAGTCACCTAGTGCAG” it was 10800 fluorescence intensity (a.u.); in that of “CTTATTTAGTTGGGGAAAATTTTTGGGTTTGTTTGTCACACGGAGTCACCTAGTGCAG”, 11600 fluorescence intensity (a.u.). With “TTGGCCATGTTAATGTTTTACTGATCATCAATTTGGTTACCGGAGTCACCTAGTGCAG”, the binding signal was 8980 fluorescence intensity (a.u.). For “GCATTTCCAGGCCCACGGAAGCCACGCTTCTTCTCCAGCGCGGAGTCACCTAGTGCAG”, the binding signal is 8060 fluorescence intensity (a.u.). Consider “GTTCATATAGTACGTACTTTTATTCGTTAGTATATATGACCGGAGTCACCTAGTGCAG”, for which the binding signal is 9410 fluorescence intensity (a.u.). For “GATATACACACTTAGCTCTCCTACTGTGAGAATTCTCTTCCGGAGTCACCTAGTGCAG”, the binding signal was 9480 fluorescence intensity (a.u.). Consider “GAGAAGAGGAGAGAGAGTGAGAGTGGGCGACAATTTTATCCGGAGTCACCTAGTGCAG”, for which the binding signal was 64200 fluorescence intensity (a.u.).

For the sequence “GAAAATATCTGAAAGATACCGTTTGTCGTACTCCTTTTCTCGGAGTCACCTAGTGCAG”, the binding signal was 9000 fluorescence intensity (a.u.). “AACATTGATGAGAATTGAAATCATTTCGTTGCTCTAATCTCGGAGTCACCTAGTGCAG”: the binding signal is 8340 fluorescence intensity (a.u.). The value for “CTAGCTGAAGACTTGTGCATGCAGTTTACACCTTTTATCTCGGAGTCACCTAGTGCAG” was 9280 fluorescence intensity (a.u.).

In the case of “TAGCTCGTCTACTCCTAGCTCTCTCGTCCAATCCGGCCGGCGGAGTCACCTAGTGCAG”, the binding signal is 8680 fluorescence intensity (a.u.).
